# Bioassay records from PubChem.
# The list is not random: actives were taken first. Their share in the collection is about 4.7%.
# D1 potentiator = enhances dopamine response at the human D1 receptor. P21728. HEK293 TREx D1 cells, calcium flux, dopamine EC20 potentiation. AID 504651. potentiation, % at 10 µM. hit rate 0.036% among 360,000; in the data active = potentiation above about 30%; also: 0% is about no effect
# Target sequence (P21728 whole entry, looked up): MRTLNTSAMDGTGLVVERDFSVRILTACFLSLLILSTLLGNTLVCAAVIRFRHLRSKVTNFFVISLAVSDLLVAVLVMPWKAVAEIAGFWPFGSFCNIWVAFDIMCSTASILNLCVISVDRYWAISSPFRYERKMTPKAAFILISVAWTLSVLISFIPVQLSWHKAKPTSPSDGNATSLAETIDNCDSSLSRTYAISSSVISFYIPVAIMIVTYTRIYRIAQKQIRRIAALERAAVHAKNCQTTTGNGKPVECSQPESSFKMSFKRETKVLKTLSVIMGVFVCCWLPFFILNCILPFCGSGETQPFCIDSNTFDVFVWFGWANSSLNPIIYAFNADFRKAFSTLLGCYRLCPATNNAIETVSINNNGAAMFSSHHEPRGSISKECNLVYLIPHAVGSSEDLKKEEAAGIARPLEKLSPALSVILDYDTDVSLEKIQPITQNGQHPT
# TRHR ag = activates the human TRH receptor. hit rate 0.18% among 360,000. TRHR cells, calcium flux fluo-8, FDSS agonist mode. activation, % at 2 µM. P34981. AID 493084; also: 0% is about no effect
#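 TRHR-expressing cells, plated overnight in medium with 10% serum, were loaded with fluo-8 calcium dye at room temperature. After a 10 s baseline, library compound was pin-added and calcium release was recorded kinetically (ex 480/em 530) as agonist response.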
# TRHR enhancer = TRH receptor (human) allosteric enhancement. enhancement, % at 2 µM. TRHR cells, fluo-8 calcium fluorescence, EC20 TRH enhancement. hit rate 0.66% among 360,000. P34981. AID 493056; in the data active = enhancement above about 30%; also: 0% is about no effect
#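 Enhancer read-out: after compound pinning and an initial kinetic agonist-mode read, an EC20 of TRH (10 nM final) was injected and fluo-8 calcium signal (Ex 480/Em 530) followed at 1 s/cycle for 100 cycles in TRHR-expressing cells.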
# D1 antag = blocks dopamine activation of the human D1 receptor; HEK293 TREx D1 cells, calcium flux, dopamine EC80; active compounds read low; activity change, negative = inhibition, % at 10 µM; AID 504652; hit rate 3.2% among 360,000; P21728; in the data active = activity change below about -30%; also: % is scaled to controls: 0 for no effect and ±100 for the full control effect
#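 HEK293 T-REx cells expressing inducible, force-coupled D1 receptor; no-wash Ca dye, 30–90 min RT. Cmpd → 180 s read at 1 Hz → EC80 DA → 180 s read.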
# D1 ag = agonists of human D1 dopamine receptor. P21728. HEK293 T-REx D1 cells, calcium flux, agonist mode. hit rate 1% among 360,000. activation, % at 2 µM; also: 0% is about no effect
#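 Agonism was scored from calcium flux recorded over 180 s (1 read/s) after pintool compound addition, following a 10-cycle baseline. Cells were inducible force-coupled HEK293 TREx D1, plated overnight at 30 C and loaded with no-wash calcium dye.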
# The depositor's hits bear a star; nt = no result shown; ! = not confirmed by another sample. Rule as the data show it, unless noted: active = activation above about 30%; inactive = the rest.
SMILES,D1 potentiator,TRHR ag,TRHR enhancer,D1 antag,D1 ag
COC(=O)c1onc(-c2ccccc2)c1C(=O)OC,-1,0,4,-36*,3
COc1ccc(C(=O)NCCn2cc(SCC(=O)Nc3ccccc3)c3ccccc32)cc1OC,-3,-1,-8,2,1
CCc1c(-c2ccccc2)nc2ccccc2c1C(=O)NCc1ccc(C)cc1,3,0,1,17,4
O=C(NCCO)C(=O)c1c(-c2ccccc2)cc2ccccn12,-3,0,12,-31*,0
O=C(Nc1cccs1)Nc1ccc(Br)cc1F,1,-1,21,-32*,17
CCCCOc1ccc(C2c3c(-c4ccccc4O)n[nH]c3C(=O)N2Cc2ccncc2)cc1OC (stereo unspecified),4,1,3,-2,1
COc1ccc2c(c1)nc(SCC(=O)c1cccs1)n2C,-4,-1,-9,-36*,0
Cc1cc(C)c(NC(=O)CSc2nc3ccccc3c(=O)n2CCCN2CCOCC2)c(C)c1,-3,0,5,-2,2
COC(=O)c1cn(C(=O)c2cc(OC)c(OC)c(OC)c2)c2ccccc12,0,-1,-3,10,1
CCOc1ccc2nc(SCC(=O)Nc3nonc3C)[nH]c2c1,-4,-1,0,-35*,1
COc1ccc(C(=O)NNc2ncnc3c2cnn3-c2cccc(Cl)c2)cc1OC,3,-1,1,-5,-4
CN1CCC(N(C)C(=O)c2ccc(Cl)c(S(=O)(=O)Nc3cc(Cl)ccc3Cl)c2)CC1,-4,0,2,-6,7
CCCc1cc(C(=O)Nc2cccc3ccccc23)n(C)n1,-3,-2,0,-3,3
Cc1ccc(S(=O)(=O)N2CCOCC2)cc1NC(=O)CSc1ccc(Cl)cc1,-6,-1,-10,-6,2
Cc1ccc(-c2noc(CCCC(=O)Nc3cccnc3)n2)cc1,-3,-1,-12,-34*,20
O=C(Nc1cc(C(F)(F)F)ccc1Cl)c1cc(S(=O)(=O)NCc2ccccc2)ccc1F,-3,0,-2,-71*,-2
CN(C(=O)c1ccccc1C(=O)OCC(=O)NCc1ccccc1)C1CCCCC1,-3,0,3,-35*,1
COc1ccc(C)cc1NC(=O)CN(C)S(=O)(=O)c1ccc2c(c1)c(=O)n(C)c(=O)n2C,-2,0,-2,-30*!,3
CC1CC(C)CN(CCCNC(=O)CN2C(=O)CSc3ccc(S(=O)(=O)N4CCCCC4)cc32)C1 (stereo unspecified),-6,2,-5,1,3
COc1ccc(S(=O)(=O)c2cnc3cc(OC)c(OC)cc3c2N2CCCC(C)C2)cc1 (stereo unspecified),-9,0,11,-3,8
NNC(=S)Nc1ccc(OC(F)(F)F)cc1,3,-1,20,7,0
Cc1noc(C)c1CSc1ccc(Br)cc1,-6,0,4,-33*,15
O=C(COc1ccccc1Cl)Nc1ccc(Cl)c(-c2nc3ccccc3o2)c1,2,1,4,12,0
O=C(NCCCN1CCOCC1)c1ccc(/C=C2\Oc3ccccc3N(Cc3ccccc3F)C2=O)cc1,2,2,1,0,22
CCCNC(=O)c1ccc(N2CCC3(CC2)CC(c2cccc(Br)c2)=NO3)c(NC(=O)c2ccc(Br)cc2)c1,-4,0,3,-12,3
SMILES,D1 potentiator,TRHR ag,TRHR enhancer,D1 antag,D1 ag
CC1CCN(c2ccc3c(c2)S(=O)(=O)c2cccc(C(=O)NCc4ccc(F)cc4)c2C3=O)CC1,-2,78*,7,-20,337*
O=[N+]([O-])c1cccc(CP(=O)(c2ccccc2)c2ccccc2)c1,-4,-4,1,-2,0
CCn1cc(C(=O)N[C@@H](CC(C)C)C(=O)NCCCn2ccnc2)c(=O)c2cc3c(cc21)OCO3,3,0,1,7,5
CCc1ccc(NCc2cc3cc4c(cc3n(CC(=O)Nc3ccc(Cl)cc3)c2=O)OCO4)cc1,4,-1,3,-2,176*
COc1ccc(N(C)C(=O)c2cc(S(=O)(=O)N3CCc4ccccc43)cn2C)c(OC)c1,-4,0,7,-55*,0
O=S(=O)(Cc1ccc(Cl)cc1)NCc1ccc2c(c1)OCO2,-2,-3,-8,-36*,5
O=C(Nc1ccc(Cl)c(Cl)c1)C1CCN(C(=O)c2ccco2)CC1,-18,0,-10,2,41*
Cc1nnc2c3ccccc3nc(Nc3ccc(F)cc3Cl)n12,2,1,5,-1,2
O=C(N/N=C/c1c(O)ccc2ccccc12)c1cccc(C(F)(F)F)c1,9,99*,14,-31*,162*
N=C1C(c2nc3ccccc3[nH]2)=C(O)CN1C1CCCCC1,-4,-1,3,-10,1
C/C(=N\Nc1nc2ccccc2[nH]1)c1ccc(N2CCOCC2)cc1,-5,0,-5,-7,0
O=C(CCCn1c(=O)[nH]c2cc(Cl)ccc2c1=O)NCCCN1CCCC1,-3,0,-1,-15,2
COc1ccccc1NC(=O)N(Cc1cccs1)Cc1cc2cc3c(cc2[nH]c1=O)OCO3,-13,0,3,-34*,2
Cc1[nH][nH]c(=O)c1C(c1c(C)[nH][nH]c1=O)c1cn(Cc2ccccc2Cl)c2ccccc12,4,0,-4,11,-2
COc1ccc(-n2nc3cc(C)c(NC(=O)c4ccc(-c5ccc(Cl)cc5)o4)cc3n2)cc1,-2,0,-8,-5,2
O=C(c1cc2ccccc2cc1O)N1CCN(c2ccc([N+](=O)[O-])cc2)CC1,-2,0,-1,-8,8
CCC(CC)C(=O)Nc1ccncc1,-6,0,2,-46*,0
Cc1csc(=O)n1CC(=O)OCC(=O)Nc1ccc(F)c(F)c1,-5,0,33*,-1,10
Cn1c(=O)n(C)c2cc([N+](=O)[O-])c(N3CCN(C(=O)c4ccc(Cl)cc4)CC3)cc21,-1,0,-1,-57*,2
Cc1ccc(C2C(C#N)=C(N)SC(N)=C2C#N)c(C)c1,-4,-1,-4,-22,51*
CCc1cccc(C)c1Nc1c(-c2cccs2)nc2nc(C)cc(C)n12,11,-1,0,-2,0
CCc1ccc(OCC(=O)Nc2ccncc2)c(Br)c1,-13,0,-1,-30,9
Cc1ccc(CN(C(=O)c2ccccc2Br)C2CCS(=O)(=O)C2)o1 (stereo unspecified),0,0,-2,-5,0
CC(=O)c1ccc(N2CCN(S(=O)(=O)c3ccc4c5c3CC(=O)N5CC(C)S4)CC2)cc1 (stereo unspecified),-13,0,-6,-57*,7
CN1CCc2cc(Cl)c(O)cc2[C@@H](c2ccccc2)C1,-3,0,4,-89*,0
